Screens as filed in PubChem BioAssay.
Compounds with a hit are over-represented: about 3.7% of the library has one in this group of screens.
BoNT A protease – BoNT A light chain protease inhibition; multiplex microsphere protease substrate cleavage, flow cytometry; inhibition, % at 10 µM; AID 588499; 360,000 tested, 0.17% active; note: plate controls were buffer without enzyme for full effect and enzyme alone for no effect
MazF activator – increases E. coli MazEF RNase cleavage of RNA. AID 504720. FAM/BHQ RNA-DNA oligo cleavage fluorescence, 5 h. 350,000 tested, 0.32% active. activation, % at 20 µM; in the data active = activation above about 50%
Autofluor counter – compound fluorescence in toxin protease inhibitor counterscreen. compound autofluorescence counterscreen, microsphere flow cytometry; stronger effect = higher value. fluorescence intensity (no concentration beside the values). 360,000 tested, 3.1% active. AID 624483; in the data active = fluorescence intensity above about 16000; inconclusive = no clear call, values can overlap the other calls
BoNT F protease – blocks Botulinum neurotoxin F light chain protease | inhibition, % at 10 µM | 360,000 tested, 0.22% active | Multiplex microsphere protease cleavage assay, flow cytometry | AID 588497; in the data active = inhibition above about 35%, passing the limit was not always enough; inconclusive = no clear call, values can overlap the other calls; note: plate controls were buffer without enzyme for full effect and enzyme alone for no effect
Anthrax LF prot – blocks Bacillus anthracis lethal factor protease; multiplex microsphere protease cleavage assay, LF; inhibition, % at 10 µM; 360,000 tested, 0.12% active; note: plate controls were buffer without enzyme for full effect and enzyme alone for no effect
Target sequence (P15917 whole entry, looked up): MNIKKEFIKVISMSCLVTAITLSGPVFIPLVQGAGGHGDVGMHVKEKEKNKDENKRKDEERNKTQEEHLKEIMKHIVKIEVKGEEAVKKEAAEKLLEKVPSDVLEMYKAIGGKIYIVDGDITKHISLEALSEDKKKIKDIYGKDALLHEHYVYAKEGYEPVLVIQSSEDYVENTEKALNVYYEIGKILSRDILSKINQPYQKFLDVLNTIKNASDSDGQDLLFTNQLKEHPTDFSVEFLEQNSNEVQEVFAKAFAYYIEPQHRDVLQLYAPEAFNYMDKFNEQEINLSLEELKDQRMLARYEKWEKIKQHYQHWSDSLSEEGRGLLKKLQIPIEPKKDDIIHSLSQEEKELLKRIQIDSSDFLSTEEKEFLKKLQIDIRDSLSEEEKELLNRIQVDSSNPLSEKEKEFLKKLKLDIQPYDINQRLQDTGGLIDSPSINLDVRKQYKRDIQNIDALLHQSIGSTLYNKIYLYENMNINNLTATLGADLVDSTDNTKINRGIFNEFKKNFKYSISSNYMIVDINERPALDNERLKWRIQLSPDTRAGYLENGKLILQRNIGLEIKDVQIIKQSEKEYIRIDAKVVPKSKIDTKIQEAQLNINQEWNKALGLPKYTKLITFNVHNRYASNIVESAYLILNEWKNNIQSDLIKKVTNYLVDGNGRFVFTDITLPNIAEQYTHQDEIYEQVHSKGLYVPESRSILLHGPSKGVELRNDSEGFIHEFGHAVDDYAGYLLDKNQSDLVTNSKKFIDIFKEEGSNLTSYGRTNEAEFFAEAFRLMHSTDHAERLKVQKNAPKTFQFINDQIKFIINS
Starred values were filed as active, the others as inactive; ? = inconclusive; nt = not tested or not shown. Cut-off read from the data, not from the text of the source, unless noted: active = inhibition above about 30%; inconclusive = no clear call, values can overlap the other calls; inactive = below that.

SMILES	BoNT A protease	MazF activator	Autofluor counter	BoNT F protease	Anthrax LF prot
Cc1ccc2nc(N3C(=O)C(O)=C(C(=O)c4cc5ccccc5o4)C3c3cccs3)sc2c1 (centres undefined)	2.3	79.9*	6363	25.1	-0.5
CC1CCN(C(=O)CCn2c(=O)oc3ccc(Cl)cc32)CC1	-0.1	-14.4	2869	0.0	-3.1
CC1Sc2ccc(S(=O)(=O)CCC(=O)NC(C)c3ccccc3)cc2NC1=O (centres undefined)	1.0	-0.6	4316	0.9	1.8
CCCNC(=O)C1(C)CCCN(Cc2ccccc2-c2ccccc2)C1 (centres undefined)	-0.2	nt	3591	-0.3	-1.3
CCOc1cc(CN2CCN(c3cccc(C(F)(F)F)c3)CC2)ccc1O	1.1	-2.2	20233*	-0.8	-2.7
Cc1cc(-c2onc3ccc(Cl)cc23)ccc1O	-0.2	4.5	3575	5.8	-3.9
O=[N+]([O-])c1ccc(NC2CCCC2)c2ccncc12	4.4	62.0*	3801	-15.6	-5.8
CC1CCCCC1NC(=O)CCNC(=O)N1CC(=O)Nc2ccccc21 (centres undefined)	-1.1	4.4	5844	-1.3	0.3
CCOC(=O)c1nnn(-c2nonc2N)c1CSc1ccc(C)cc1	-1.3	-2.7	4636	-17.6	-2.4
CCOC(=O)c1sc(NC(=O)CCN2C(=O)c3ccccc3C2=O)c(C(=O)OCC)c1C	-0.8	-0.3	2375	-5.2	-2.2
CC(=O)Nc1ccc(Nc2nc(-c3cc4ccccc4oc3=O)cs2)cc1	3.3	63.4*	3041	?	4.4
CCOC(=O)C1CCN(Cc2cn[nH]c2-c2ccc(C)cc2)CC1	-1.1	-1.4	6127	-13.9	1.7
Cc1ccc(C(=O)N2[C@@H]3CN(C)C(=O)[C@@]2(C)[C@H]2C(=O)N(C)C(=O)[C@@H]32)cc1	-0.7	3.6	3709	-7.0	1.0
CC(Nc1cc(N2CCN(C(=O)C(C)(C)C)CC2)ccc1[N+](=O)[O-])c1ccccc1 (centres undefined)	-2.0	-6.0	23558*	-6.2	-11.4
O=C(O)c1ccc2c(c1)C(=O)N(C(Cc1ccc(O)cc1)C(=O)O)C2=O (centres undefined)	3.0	-3.9	21507*	1.8	-2.4
CC(=O)Nc1ccc(Nc2ncnc3c2cnn3-c2cccc(C)c2)cc1	6.8	-3.3	19017*	11.2	-18.2
COC(=O)c1cccc(COC(=O)CNC(=O)c2ccco2)c1	-2.6	8.3	20436*	0.0	-1.3
CCN(CC)CCC12CC(C)OC1=Nc1ccccc1NC2=O (centres undefined)	-0.6	nt	4694	-3.4	-5.6
CC(C)NC(=S)N/N=C/c1sc(N2CCCCC2)nc1-c1cccs1	32.7*	-0.7	4007	-12.8	7.9
CC1(C)Cc2cccc(OCC(=O)Nc3ccccc3N3CCOCC3)c2O1	0.1	8.7	16540*	1.6	-2.3
Cc1c(Cl)cccc1NC(=O)C1CCN(c2cnccn2)CC1	4.9	-0.6	3981	8.9	9.2
O=C(CCN1C(=O)c2ccccc2C1=O)Nc1sc2c(c1C(=O)NCc1ccco1)CCCC2	?	3.4	23594*	-5.8	-10.3
Cn1c(SCCCC(=O)c2ccccc2)nnc1-c1ccncc1	?	2.6	19499*	2.2	1.9
O=C1Nc2ccccc2SC1=Cc1ccccc1	-0.1	-24.7	2855	-4.3	-3.9
OC12CC3C[C@H](C1)C(N1CCOCC1)[C@@H](C3)C2 (some centres undefined)	?	6.3	3863	?	-14.2
SMILES	BoNT A protease	MazF activator	Autofluor counter	BoNT F protease	Anthrax LF prot
CCOc1ccccc1N1CCN(C(=O)c2cc(-c3cccnc3)nc3c(Cl)cccc23)CC1	0.1	-0.4	6433	-3.4	-2.9
Cc1occc1C(=O)NC(C)c1ccc2c(c1)OCO2 (centres undefined)	-0.1	0.8	10623	-10.8	-1.5
CCN(CC)S(=O)(=O)c1ccc2c(c1)nc(SCn1nnc3ccccc3c1=O)n2CC	-0.8	3.2	23084*	-1.3	0.2
Cc1cc(C(=O)Cn2nnc3ccccc3c2=O)c(C)n1Cc1cccs1	-0.8	0.0	3310	1.3	-2.7
COc1ccccc1CNC(=O)c1cc(S(=O)(=O)N2CCN(c3ccccc3)CC2)ccc1Cl	0.0	-20.3	3692	0.2	-9.1
CC1OC(C(C)(C)C)Cc2[nH][nH]c(=O)c21 (centres undefined)	-1.0	nt	5744	3.0	6.5
O=C(O)CSCNC(=O)C12CC3CC(CC(C3)C1)C2	-1.1	5.2	16463*	-4.0	-3.9
O=C(CSc1nc2ccccc2s1)N/N=C/c1ccco1	-1.1	5.2	2121	-18.5	-2.2
CC1(C)CC(=O)C2=C(C1)N(CC1CCCO1)C(=O)C2(NC(=O)c1cccnc1)C(F)(F)F (centres undefined)	-2.6	4.9	17055*	-5.9	0.1
Cc1ccc(NC(=O)CSc2nc3c(c(=O)[nH]2)CCC3)cc1C	-1.5	3.5	17130*	-2.1	-2.0
COc1ccc(N2CC(C(=O)Nc3nc4ccc(F)cc4s3)CC2=O)c(OC)c1 (centres undefined)	1.9	2.1	5722	-3.9	3.4
O=C(COC(=O)c1cccnc1)c1ccc(Cl)c(Cl)c1	-1.2	2.0	3431	-0.9	-1.4
C/C(Cc1ccccc1)=N\NC(=O)CNC(=O)c1ccc(Cl)cc1Cl	5.8	6.8	3625	36.4*	?
CCN(CC)c1ccc(NC(=O)Cn2nnc(-c3cccc(OC)c3OC)n2)c(C)c1	-0.7	1.4	20991*	0.8	-1.3
Cc1nn(Cc2cccc(C(=O)N3N=C(C(F)F)CC3(O)C(F)F)c2)c(C)c1[N+](=O)[O-] (centres undefined)	-4.2	-2.2	24863*	-6.0	0.3
CC(C)CC(=O)OCc1cn(-c2ccccc2)nn1	-5.1	7.2	21300*	-6.9	0.3
CC(=O)c1c(N2CCC(C(N)=O)CC2)nc(=S)n(-c2ccccc2)c1C	-0.3	-3.4	22860*	-0.7	-3.3
Cc1nc(SCC(=O)c2ccc(Cl)cc2)c([N+](=O)[O-])[nH]1	?	-1.8	24383*	-8.3	-1.9
CC1(C)C/C(=N\O)c2cc3c(nc2C1)CCCC3	-3.1	-3.7	23918*	-5.5	-1.2
CCN(CC)CCOc1ncnc2c1oc1ccccc12	?	5.8	19366*	5.4	0.5
CCCCCCC=C1CCC(CN2CCCC2)C1=O (centres undefined)	-0.9	nt	4333	-3.2	-8.4
O=C(COC(=O)c1nc(Cl)ccc1Cl)Nc1cccc(S(=O)(=O)N2CCOCC2)c1	-0.4	-0.5	3856	-8.8	1.4
O=C(NCC1CCCO1)C1CCN(C(=O)c2ccc(Cl)cc2)CC1 (centres undefined)	0.9	4.4	9001	-0.8	-11.4
O=C(Nc1ccccc1)c1cc([N+](=O)[O-])ccc1N1CCCCC1	0.5	4.8	2808	-3.8	1.1
